# What was measured:
# Experiment in all cases: DAPPL (digital affinity profiling via proximity ligation, sequencing); 10 mM Tris-HCl pH 7.5, 50 mM NaCl, 1 mM DTT, 4% glycerol, room temperature, 30 min; GST-TFs on glutathione beads, 16-mer random dsDNA library, 0.1% formaldehyde crosslink after washing; high values mean tight binding
# [1] = biological target: T1, FLI1 (Homo sapiens, UniProt Q01543 1-452); details: protein: recombinant; tags: N-terminal GST; dsDNA, one strand shown
# T1 sequence: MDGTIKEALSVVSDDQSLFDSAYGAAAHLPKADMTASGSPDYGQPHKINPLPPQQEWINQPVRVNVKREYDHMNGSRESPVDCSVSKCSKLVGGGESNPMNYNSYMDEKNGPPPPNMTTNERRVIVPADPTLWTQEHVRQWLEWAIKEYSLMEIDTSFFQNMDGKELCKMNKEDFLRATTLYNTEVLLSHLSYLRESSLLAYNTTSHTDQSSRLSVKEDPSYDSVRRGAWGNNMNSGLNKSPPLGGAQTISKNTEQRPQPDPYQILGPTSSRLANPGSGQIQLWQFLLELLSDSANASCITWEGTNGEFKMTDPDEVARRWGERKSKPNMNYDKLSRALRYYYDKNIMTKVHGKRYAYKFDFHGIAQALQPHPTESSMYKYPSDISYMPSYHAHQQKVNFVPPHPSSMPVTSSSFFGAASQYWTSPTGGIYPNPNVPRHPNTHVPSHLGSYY
# In short: (§1)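 Binding signal is defined as a hexamer's read frequency for one factor over its frequency for the tag-only sample. To obtain reads, GST-fused human transcription factors were expressed in yeast, captured on glutathione beads, barcoded with DNA and pooled with that sample. Pools met 200 nmole of a 16-mer random double-stranded DNA library in Tris/NaCl/DTT/glycerol buffer for 30 min at room temperature before washing, 0.1% formaldehyde crosslinking, proximity ligation (BsaI/T4 ligase, 1 h, 37 °C), PCR and Illumina NextSeq500 sequencing.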
# [2] = biological target: T2, ELK1 (Homo sapiens, UniProt P19419 1-428); details: protein: recombinant; tags: N-terminal GST; dsDNA, one strand shown
# T2 sequence: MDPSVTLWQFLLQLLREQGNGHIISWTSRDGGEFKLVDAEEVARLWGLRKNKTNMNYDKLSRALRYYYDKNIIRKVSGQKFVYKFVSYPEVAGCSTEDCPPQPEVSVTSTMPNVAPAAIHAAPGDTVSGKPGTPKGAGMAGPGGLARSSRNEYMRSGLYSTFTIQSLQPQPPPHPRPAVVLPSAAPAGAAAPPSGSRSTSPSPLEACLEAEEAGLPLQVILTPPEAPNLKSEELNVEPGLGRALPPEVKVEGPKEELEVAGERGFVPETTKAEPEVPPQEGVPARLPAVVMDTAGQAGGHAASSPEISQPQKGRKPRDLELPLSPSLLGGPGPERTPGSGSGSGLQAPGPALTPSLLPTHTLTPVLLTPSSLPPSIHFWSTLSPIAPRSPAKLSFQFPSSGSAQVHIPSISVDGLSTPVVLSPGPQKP
# In short: as §1
# [3] = biological target: T3, GABPA (Homo sapiens, UniProt Q06546 1-454); details: protein: recombinant; tags: N-terminal GST; dsDNA, one strand shown
# T3 sequence: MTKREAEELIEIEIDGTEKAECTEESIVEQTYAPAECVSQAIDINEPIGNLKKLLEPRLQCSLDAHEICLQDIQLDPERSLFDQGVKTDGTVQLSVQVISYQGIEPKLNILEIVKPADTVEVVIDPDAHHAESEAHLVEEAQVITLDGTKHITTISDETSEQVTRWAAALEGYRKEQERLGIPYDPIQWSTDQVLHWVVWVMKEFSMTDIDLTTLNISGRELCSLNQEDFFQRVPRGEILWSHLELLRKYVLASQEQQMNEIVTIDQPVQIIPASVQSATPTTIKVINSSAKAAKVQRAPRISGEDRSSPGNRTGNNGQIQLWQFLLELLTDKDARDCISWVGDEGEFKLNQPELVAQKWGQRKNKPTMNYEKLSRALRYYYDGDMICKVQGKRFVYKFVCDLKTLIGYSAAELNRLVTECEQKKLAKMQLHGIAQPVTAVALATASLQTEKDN
# In short: as §1
# [4] = biological target: T4, ERG (Homo sapiens, UniProt P11308 1-479); details: protein: recombinant; tags: N-terminal GST; dsDNA, one strand shown
# T4 sequence: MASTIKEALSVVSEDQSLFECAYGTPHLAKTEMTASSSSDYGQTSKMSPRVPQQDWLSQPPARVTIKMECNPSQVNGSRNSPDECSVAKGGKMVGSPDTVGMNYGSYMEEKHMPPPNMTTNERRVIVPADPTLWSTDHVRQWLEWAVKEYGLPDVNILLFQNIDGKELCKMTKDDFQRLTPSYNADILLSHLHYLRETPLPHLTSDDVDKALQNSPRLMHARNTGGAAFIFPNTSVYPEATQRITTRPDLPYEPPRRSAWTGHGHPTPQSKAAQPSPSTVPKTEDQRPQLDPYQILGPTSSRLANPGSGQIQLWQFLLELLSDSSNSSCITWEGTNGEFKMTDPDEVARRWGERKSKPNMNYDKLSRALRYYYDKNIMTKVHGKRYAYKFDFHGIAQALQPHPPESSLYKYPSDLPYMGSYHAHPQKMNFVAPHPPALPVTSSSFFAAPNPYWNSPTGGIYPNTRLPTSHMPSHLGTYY
# In short: as §1
# [5] = biological target: ELF1 (Homo sapiens, UniProt P32519 1-619); details: protein: recombinant; tags: N-terminal GST; dsDNA, one strand shown
# ELF1, sequence (P32519 whole entry): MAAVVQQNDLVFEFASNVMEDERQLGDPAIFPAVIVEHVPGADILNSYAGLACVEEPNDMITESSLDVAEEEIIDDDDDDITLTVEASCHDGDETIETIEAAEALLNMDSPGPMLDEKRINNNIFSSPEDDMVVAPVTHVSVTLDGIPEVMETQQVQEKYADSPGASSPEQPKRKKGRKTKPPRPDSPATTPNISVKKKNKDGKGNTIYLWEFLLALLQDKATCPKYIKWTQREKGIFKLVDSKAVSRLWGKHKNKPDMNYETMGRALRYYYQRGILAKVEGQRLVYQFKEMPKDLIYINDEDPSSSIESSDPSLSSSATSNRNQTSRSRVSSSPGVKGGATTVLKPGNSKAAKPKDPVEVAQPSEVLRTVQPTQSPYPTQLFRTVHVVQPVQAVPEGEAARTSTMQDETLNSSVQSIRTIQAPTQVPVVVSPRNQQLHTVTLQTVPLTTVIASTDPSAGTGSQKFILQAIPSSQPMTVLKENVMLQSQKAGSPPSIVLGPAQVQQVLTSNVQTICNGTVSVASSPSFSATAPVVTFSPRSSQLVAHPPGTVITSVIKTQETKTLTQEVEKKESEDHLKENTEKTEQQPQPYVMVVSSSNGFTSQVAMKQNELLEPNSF
# In short: as §1
# [6] = biological target: T5, EHF (Homo sapiens, UniProt Q9NZC4 1-300); details: protein: recombinant; tags: N-terminal GST; dsDNA, one strand shown
# T5 sequence: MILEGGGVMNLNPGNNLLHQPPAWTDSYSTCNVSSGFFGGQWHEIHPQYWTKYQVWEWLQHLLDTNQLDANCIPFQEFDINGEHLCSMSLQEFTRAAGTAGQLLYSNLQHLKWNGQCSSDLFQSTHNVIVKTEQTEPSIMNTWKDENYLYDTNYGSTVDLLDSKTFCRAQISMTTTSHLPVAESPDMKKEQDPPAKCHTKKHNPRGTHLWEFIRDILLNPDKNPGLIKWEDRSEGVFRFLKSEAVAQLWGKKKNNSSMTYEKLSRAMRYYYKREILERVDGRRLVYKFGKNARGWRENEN
# In short: as §1
# [7] = biological target: SPI1 (Homo sapiens, UniProt P17947 1-270); details: protein: recombinant; tags: N-terminal GST; dsDNA, one strand shown
# In short: as §1
# [8] = biological target: SPIB (Homo sapiens, UniProt Q01892 1-262); details: protein: recombinant; tags: N-terminal GST; dsDNA, one strand shown
# SPIB, sequence (Q01892 whole entry): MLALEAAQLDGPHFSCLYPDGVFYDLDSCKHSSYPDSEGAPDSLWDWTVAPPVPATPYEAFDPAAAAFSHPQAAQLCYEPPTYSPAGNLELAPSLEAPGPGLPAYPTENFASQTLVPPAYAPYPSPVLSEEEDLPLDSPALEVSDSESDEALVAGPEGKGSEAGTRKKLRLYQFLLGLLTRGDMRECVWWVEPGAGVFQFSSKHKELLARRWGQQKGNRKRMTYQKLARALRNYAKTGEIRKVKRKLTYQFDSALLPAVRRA
# In short: as §1
# [9] = biological target: T6, ELK3 (Homo sapiens, UniProt P41970 1-407); details: protein: recombinant; tags: N-terminal GST; dsDNA, one strand shown
# T6 sequence: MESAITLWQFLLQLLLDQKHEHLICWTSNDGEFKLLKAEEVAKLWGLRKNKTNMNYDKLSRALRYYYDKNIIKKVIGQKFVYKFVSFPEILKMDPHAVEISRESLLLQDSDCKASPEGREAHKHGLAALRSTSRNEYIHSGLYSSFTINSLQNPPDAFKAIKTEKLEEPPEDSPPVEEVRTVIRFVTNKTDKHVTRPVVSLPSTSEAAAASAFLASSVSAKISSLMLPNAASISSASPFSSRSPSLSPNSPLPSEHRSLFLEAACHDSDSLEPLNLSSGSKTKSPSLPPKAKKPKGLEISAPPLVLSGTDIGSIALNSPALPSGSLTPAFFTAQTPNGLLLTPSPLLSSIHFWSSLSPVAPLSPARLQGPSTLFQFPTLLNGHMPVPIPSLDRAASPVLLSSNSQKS
# In short: as §1
# [10] = biological target: T7, FEV (Homo sapiens, UniProt Q99581 1-238); details: protein: recombinant; tags: N-terminal GST; dsDNA, one strand shown
# T7 sequence: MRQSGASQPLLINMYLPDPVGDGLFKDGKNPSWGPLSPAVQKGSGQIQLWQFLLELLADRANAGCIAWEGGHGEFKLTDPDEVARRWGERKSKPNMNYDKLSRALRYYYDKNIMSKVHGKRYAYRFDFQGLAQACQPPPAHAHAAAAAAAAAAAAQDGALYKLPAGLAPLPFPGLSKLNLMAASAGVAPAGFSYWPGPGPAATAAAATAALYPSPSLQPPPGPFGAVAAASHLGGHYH
# In short: as §1
# [11] = biological target: ETV5 (Homo sapiens, UniProt P41161 1-510); details: protein: recombinant; tags: N-terminal GST; dsDNA, one strand shown
# ETV5, sequence (P41161 whole entry): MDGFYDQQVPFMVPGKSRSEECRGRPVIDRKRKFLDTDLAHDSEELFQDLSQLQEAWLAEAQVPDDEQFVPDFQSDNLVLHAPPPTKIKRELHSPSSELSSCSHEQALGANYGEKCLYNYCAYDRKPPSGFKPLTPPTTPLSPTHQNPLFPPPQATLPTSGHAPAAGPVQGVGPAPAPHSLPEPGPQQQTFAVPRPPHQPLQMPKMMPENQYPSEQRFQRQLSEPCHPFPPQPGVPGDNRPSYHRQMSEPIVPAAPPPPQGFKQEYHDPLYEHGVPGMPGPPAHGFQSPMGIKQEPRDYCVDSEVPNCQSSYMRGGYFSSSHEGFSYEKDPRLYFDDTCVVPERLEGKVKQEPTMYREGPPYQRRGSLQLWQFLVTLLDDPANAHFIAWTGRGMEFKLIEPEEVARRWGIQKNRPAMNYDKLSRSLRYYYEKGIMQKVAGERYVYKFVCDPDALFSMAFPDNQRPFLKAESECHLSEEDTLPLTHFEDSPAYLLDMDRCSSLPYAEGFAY
# In short: as §1
# [12] = biological target: HSF1 (Homo sapiens, UniProt Q00613 1-529); details: protein: recombinant; tags: N-terminal GST; chain copies: 3; dsDNA, one strand shown
# HSF1, sequence (Q00613 whole entry): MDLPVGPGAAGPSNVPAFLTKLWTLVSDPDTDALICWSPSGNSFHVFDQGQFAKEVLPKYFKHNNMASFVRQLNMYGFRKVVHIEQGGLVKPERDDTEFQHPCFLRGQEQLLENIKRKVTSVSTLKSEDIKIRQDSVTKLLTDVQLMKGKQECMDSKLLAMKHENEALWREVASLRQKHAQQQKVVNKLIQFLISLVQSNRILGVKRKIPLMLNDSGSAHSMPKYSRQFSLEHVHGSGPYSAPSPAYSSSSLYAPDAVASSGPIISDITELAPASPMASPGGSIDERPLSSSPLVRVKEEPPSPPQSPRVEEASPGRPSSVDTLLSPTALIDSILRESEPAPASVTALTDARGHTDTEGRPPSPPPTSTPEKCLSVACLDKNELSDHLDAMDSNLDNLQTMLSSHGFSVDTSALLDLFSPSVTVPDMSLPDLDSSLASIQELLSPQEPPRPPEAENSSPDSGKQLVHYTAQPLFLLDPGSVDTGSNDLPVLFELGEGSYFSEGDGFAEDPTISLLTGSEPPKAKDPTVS
# In short: as §1
# [13] = biological target: T8, SPIC (Homo sapiens, UniProt Q8N5J4 1-248); details: protein: recombinant; tags: N-terminal GST; dsDNA, one strand shown
# T8 sequence: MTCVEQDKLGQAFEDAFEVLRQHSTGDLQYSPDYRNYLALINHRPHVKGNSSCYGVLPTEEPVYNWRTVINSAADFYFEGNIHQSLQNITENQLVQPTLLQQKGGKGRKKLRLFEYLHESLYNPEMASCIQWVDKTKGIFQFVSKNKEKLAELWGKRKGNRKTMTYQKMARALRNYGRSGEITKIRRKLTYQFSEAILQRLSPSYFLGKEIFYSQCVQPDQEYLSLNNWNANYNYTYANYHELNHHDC
# In short: as §1
# [14] = biological target: ELF4 (Homo sapiens, UniProt Q99607 1-663); details: protein: recombinant; tags: N-terminal GST; dsDNA, one strand shown
# ELF4, sequence (Q99607 whole entry): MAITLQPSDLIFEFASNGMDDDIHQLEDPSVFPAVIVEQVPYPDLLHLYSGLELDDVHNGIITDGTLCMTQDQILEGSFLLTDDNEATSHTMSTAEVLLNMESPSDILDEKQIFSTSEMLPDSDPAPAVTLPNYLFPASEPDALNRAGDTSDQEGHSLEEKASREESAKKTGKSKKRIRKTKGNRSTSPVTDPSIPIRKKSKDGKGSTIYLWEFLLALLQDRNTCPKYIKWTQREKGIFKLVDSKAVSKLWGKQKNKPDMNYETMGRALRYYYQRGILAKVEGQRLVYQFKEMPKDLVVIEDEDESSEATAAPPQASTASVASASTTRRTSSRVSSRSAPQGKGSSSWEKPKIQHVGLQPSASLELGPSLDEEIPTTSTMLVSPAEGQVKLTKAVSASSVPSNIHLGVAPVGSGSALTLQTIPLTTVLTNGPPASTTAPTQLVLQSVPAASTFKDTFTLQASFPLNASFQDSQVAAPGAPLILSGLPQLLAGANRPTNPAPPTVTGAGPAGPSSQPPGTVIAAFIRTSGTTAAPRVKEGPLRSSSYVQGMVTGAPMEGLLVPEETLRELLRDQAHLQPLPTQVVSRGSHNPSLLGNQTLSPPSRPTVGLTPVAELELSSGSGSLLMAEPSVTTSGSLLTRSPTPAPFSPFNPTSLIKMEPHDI
# In short: as §1
# [15] = biological target: T9, ELK4 (Homo sapiens, UniProt P28324-2 1-405); details: protein: recombinant; tags: N-terminal GST; dsDNA, one strand shown
# T9 sequence: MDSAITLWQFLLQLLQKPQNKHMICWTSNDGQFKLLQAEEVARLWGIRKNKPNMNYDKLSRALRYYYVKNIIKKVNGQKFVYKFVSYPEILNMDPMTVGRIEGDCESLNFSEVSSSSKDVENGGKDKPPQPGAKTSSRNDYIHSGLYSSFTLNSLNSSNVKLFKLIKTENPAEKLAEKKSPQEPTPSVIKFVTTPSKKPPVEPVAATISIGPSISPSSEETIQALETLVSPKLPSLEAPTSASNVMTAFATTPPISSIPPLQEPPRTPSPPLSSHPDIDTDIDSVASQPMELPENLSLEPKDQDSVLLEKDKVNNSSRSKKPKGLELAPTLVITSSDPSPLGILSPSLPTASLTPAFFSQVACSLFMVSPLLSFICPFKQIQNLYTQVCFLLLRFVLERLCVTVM
# In short: as §1
# [16] = biological target: T10, ETV2 (Homo sapiens, UniProt O00321 1-342); details: protein: recombinant; tags: N-terminal GST; dsDNA, one strand shown
# T10 sequence: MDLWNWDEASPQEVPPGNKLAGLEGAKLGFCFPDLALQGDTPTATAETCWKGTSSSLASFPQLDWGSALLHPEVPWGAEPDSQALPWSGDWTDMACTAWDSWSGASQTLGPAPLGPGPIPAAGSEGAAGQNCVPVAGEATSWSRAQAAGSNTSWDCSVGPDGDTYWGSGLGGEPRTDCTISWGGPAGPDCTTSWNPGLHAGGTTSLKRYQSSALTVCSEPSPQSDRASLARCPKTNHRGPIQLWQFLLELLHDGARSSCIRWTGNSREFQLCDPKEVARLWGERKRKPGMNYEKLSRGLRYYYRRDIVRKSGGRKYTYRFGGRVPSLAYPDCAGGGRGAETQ
# In short: as §1
# [17] = biological target: T11, ELF3 (Homo sapiens, UniProt P78545 1-371); details: protein: recombinant; tags: N-terminal GST; dsDNA, one strand shown
# T11 sequence: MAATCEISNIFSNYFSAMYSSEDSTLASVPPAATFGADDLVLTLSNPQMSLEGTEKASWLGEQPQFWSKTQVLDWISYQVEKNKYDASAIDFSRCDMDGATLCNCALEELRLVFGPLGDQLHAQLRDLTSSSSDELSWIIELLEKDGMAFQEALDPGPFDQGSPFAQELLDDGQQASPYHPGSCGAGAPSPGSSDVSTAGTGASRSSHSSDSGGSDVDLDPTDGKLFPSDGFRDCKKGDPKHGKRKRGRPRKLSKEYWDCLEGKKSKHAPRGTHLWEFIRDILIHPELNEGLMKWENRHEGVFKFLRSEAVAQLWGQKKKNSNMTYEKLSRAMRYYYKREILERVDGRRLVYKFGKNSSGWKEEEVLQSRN
# In short: as §1
# [18] = biological target: CRX (Homo sapiens, UniProt O43186 1-299); details: protein: recombinant; tags: N-terminal GST; dsDNA, one strand shown
# CRX, sequence (O43186 whole entry): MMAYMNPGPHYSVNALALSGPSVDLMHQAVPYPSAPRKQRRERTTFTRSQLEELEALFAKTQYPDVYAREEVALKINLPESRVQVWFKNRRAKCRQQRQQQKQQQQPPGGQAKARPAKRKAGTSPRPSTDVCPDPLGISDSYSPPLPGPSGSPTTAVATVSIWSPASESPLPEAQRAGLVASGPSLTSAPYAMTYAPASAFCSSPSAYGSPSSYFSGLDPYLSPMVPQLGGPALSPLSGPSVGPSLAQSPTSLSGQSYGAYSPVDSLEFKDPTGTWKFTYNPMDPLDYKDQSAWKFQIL
# In short: as §1
# [19] = biological target: ETV1 (Homo sapiens, UniProt P50549 1-477); details: protein: recombinant; tags: N-terminal GST; dsDNA, one strand shown
# ETV1, sequence (P50549 whole entry): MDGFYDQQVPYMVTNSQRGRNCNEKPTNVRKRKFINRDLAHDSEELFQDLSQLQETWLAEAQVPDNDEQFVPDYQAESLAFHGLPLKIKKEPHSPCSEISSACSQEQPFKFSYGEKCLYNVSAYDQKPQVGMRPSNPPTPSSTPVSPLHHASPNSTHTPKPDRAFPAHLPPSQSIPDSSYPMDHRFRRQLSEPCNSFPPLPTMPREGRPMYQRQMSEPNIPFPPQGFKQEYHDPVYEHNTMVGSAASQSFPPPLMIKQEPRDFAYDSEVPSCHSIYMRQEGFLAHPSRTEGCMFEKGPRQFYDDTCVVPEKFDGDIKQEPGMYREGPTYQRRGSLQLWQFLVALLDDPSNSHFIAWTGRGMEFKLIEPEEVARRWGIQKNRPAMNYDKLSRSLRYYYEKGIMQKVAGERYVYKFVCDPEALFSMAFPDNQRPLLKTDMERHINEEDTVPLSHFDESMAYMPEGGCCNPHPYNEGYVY
# In short: as §1
sequence,measurement,setting,value
AGATTT,binding signal,[1],"1.12 fold enrichment (6-mer frequency, TF over GST control)"
same,binding signal,[2],"1.14 fold enrichment (6-mer frequency, TF over GST control)"
same,binding signal,[3],"1.08 fold enrichment (6-mer frequency, TF over GST control)"
same,binding signal,[4],"1.21 fold enrichment (6-mer frequency, TF over GST control)"
same,binding signal,[5],"1.11 fold enrichment (6-mer frequency, TF over GST control)"
same,binding signal,[6],"1.2 fold enrichment (6-mer frequency, TF over GST control)"
same,binding signal,[7],"1.13 fold enrichment (6-mer frequency, TF over GST control)"
same,binding signal,[8],"1.09 fold enrichment (6-mer frequency, TF over GST control)"
same,binding signal,[9],"1.01 fold enrichment (6-mer frequency, TF over GST control)"
same,binding signal,[10],"1.16 fold enrichment (6-mer frequency, TF over GST control)"
same,binding signal,[11],"1.2 fold enrichment (6-mer frequency, TF over GST control)"
same,binding signal,[12],"1.75 fold enrichment (6-mer frequency, TF over GST control)"
same,binding signal,[13],"1.06 fold enrichment (6-mer frequency, TF over GST control)"
same,binding signal,[14],"1.16 fold enrichment (6-mer frequency, TF over GST control)"
same,binding signal,[15],"1.25 fold enrichment (6-mer frequency, TF over GST control)"
same,binding signal,[16],"1.05 fold enrichment (6-mer frequency, TF over GST control)"
same,binding signal,[17],"1.21 fold enrichment (6-mer frequency, TF over GST control)"
same,binding signal,[18],"1.84 fold enrichment (6-mer frequency, TF over GST control)"
same,binding signal,[19],"1.15 fold enrichment (6-mer frequency, TF over GST control)"

# — article PMC7862700, “An all-to-all approach to the identification of sequence-specific readers for epigenetic DNA modifications on cytosine”
